# Screening results (PubChem)
# BAZ2B inh: inhibitors of human BAZ2B bromodomain; Q9UIF8; AlphaScreen BAZ2B-H3K14Ac peptide displacement; Potency, µM (titrated, usually from 114 µM), inactives show at the top dose activity change, negative = inhibition, usual class: inhibitors; hit rate 4.4% among 360,000; note: % is set by controls: 0 for no effect and ±100 for the full control effect; nearly all actives have a fitted effect of over 60% in size
#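 Multi-concentration screen (max 110 uM) measuring displacement of acetylated histone H3 peptide from BAZ2B by AlphaScreen, using 50 nM protein, 50 nM peptide and 10 ug/mL streptavidin donor plus Ni-chelate acceptor beads.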
# PLK1 PBD inh: inhibitors of human PLK1 polo-box domain binding | Potency, µM, without a hit: max response, negative = inhibition, most hits filed as inhibitors | Plk1 PBD binding of FITC phosphopeptide, fluorescence polarization | P53350 | hit rate 2.8% among 360,000; note: series mostly up to about 57 µM; % is set by controls: 0 for no effect and ±100 for the full control effect; nearly all actives have a fitted effect of over 65% in size
# Sfp PPTase inh: Sfp phosphopantetheinyl transferase inhibition; Q9F4F7; Biochemical Sfp PPTase activity, qHTS; Potency, µM, without a hit: largest response in the series, negative = inhibition, most hits filed as inhibitors; hit rate 3.5% among 310,000; AID 1490;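 note: the enzyme is Sfp with the accession as filed and its product quenches rhodamine fluorescence; 0% = enzyme reaction without inhibitor and -100% = no enzyme wells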
#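 Compounds were incubated with enzyme (final 15 nM) for 15 min at room temperature before substrate addition started the reaction. Fluorescence at 525 nm excitation, 598 nm emission was recorded immediately and after 30 minutes.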
# HP1b binding inh: HP1-beta chromodomain-methylated histone interaction inhibition; P83916; AlphaScreen HP1-beta / biotin-H3K9me3 peptide binding; Potency, µM (series often up to 114 µM), inactives show top-dose activity change, negative = inhibition, most hits filed as inhibitors; hit rate 0.56% among 390,000; note: nearly all actives have a fitted effect of over 70% in size
# Target sequence (P83916 whole entry, looked up): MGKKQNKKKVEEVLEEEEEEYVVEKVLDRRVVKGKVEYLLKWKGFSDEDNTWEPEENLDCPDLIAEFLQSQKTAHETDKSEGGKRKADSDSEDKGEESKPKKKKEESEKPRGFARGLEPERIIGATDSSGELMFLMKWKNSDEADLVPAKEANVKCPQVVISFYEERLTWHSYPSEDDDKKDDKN
#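 HP1-beta protein (50 nM final) preincubated 30 min at room temperature with biotinylated H3(1-18)K9me3 peptide (50 nM) in PBS pH 7.4, 0.01% Tween-20, then compound added for 30 min. AlphaScreen streptavidin donor/nickel chelate acceptor beads (10 ug/mL final), 30 min dark, luminescence read.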
# JMJD2A Tudor inh: blocks the human JMJD2A Tudor domain | O75164 | AlphaScreen JMJD2A-Tudor / H3K4me3 peptide binding | Potency, µM (series often up to 114 µM), without a hit: at the top dose activity change, negative = inhibition, most hits filed as inhibitors | hit rate 4.4% among 390,000; note: % is set by controls: 0 for no effect and ±100 for the full control effect; nearly all actives have a fitted effect of over 50% in size
# G9a block: blocks human histone lysine methyltransferase G9a; Q96KQ7; G9a H3K9 monomethylation, AlphaScreen, 2 h; Potency, µM (highest dose often 102 µM), for the others: at the highest dose activity, negative = inhibition, actives largely listed as inhibitors; hit rate 8.8% among 350,000; note: % is set by controls: 0 for no effect and ±100 for the full control effect; nearly all actives have a fitted effect of over 75% in size
# Target sequence (Q96KQ7 913-1193 limits assumed): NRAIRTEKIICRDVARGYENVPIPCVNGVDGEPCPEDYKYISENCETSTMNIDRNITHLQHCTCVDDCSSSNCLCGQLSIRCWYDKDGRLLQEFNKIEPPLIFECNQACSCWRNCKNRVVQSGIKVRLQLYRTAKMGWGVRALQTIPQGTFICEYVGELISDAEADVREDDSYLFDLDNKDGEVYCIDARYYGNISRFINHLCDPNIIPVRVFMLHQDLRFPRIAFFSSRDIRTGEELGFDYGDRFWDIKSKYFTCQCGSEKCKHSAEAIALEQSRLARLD
#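 Readings reflect AlphaScreen signal from monomethyl-H3K9 antibody detection. HMT at 20 nM; substrate b-H3K9 500 nM; cofactor SAM 20 uM; 2 h RT reaction; compounds tested as titrations in qHTS with 15 min preincubation.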
# * hit, by the source's call; u = inconclusive; x = no result given; [ ] = dose if it differs, or a comment. Only some compounds are listed: those with a hit (about 12% of all), similar ones and a draw of the others. Calls come from the whole dose curve; as a rule, active = well fitted curve in the direction sought with a large enough effect; inconclusive = small, poorly fitted or top-dose-only effect, or another doubt; inactive = no such curve, though single readings can be large; an effect the other way counts as inactive or inconclusive. Potency is the fitted concentration of half-maximal effect.
SMILES,BAZ2B inh,PLK1 PBD inh,Sfp PPTase inh,HP1b binding inh,JMJD2A Tudor inh,G9a block
CN1C[C@H]2CON(C)[C@H]2C[C@H]1c1cccc(N2CCOCC2)c1,x,-7%,x,65%,-12%,x
Cc1cc(C(=O)CN2C(=O)NC3(CCCc4ccccc43)C2=O)c(C)n1Cc1cccs1 (stereo not given),-38%,-8%,9%,-3%,-14%[11.4 µM],3%[59 µM]
NNC(=O)COc1cccc2cccnc12,-5%,-5%,2%,44%,-4%[11.4 µM],-16%[59 µM]
CC1=Nc2ccccc2/C1=C/c1sc(=S)n(-c2cccc(C(=O)O)c2)c1O,u,-24%,5%,u,u,25µM*
COc1ccc(N2CCN(CC(=O)Nc3ccc(SC(F)F)cc3)CC2)cc1,40µM*,-8%,1%,-15%,u,u
O=[N+]([O-])c1cccc(Cl)c1N1CCOCC1,-9%,-10%,-9%,-12%,-21%,14%
CCC(=O)N1CCc2cc(Br)cc(S(=O)(=O)N3CCC(C(=O)Nc4cccc(C)c4)CC3)c21,-4%,x,x,23%,-14%,-49%[59 µM]
O=C(Nc1ccccc1)c1ccc(-c2ccc([N+](=O)[O-])cc2)o1,-11%,-23%,50µM*,u,u,35µM*
COc1ccccc1N=c1c2c([N+](=O)[O-])cc([N+](=O)[O-])cc2n(O)n1-c1ccccc1OC,-12%,x,17%,x,x,0%
O=C(C1CCCCC1)N1CCN(c2ccccc2F)CC1,12%,-20%,14%,36%,-9%[57.1 µM],-5%[12.7 µM]
c1ccc(CSc2nnc(-c3ccco3)o2)cc1,1%,0%,13%,17%,0%,38%
Cc1ccc(C)c(CN2CCSCC2)c1,u,-5%,-16%,-5%,7.1µM*,x
CCOCCCNCC(=O)Nc1cc(S(=O)(=O)N2CCOCC2)ccc1N1CCOCC1,x,4%,x,31%,-12%,x
N#C/C(=C\c1ccc(N2CCOCC2)o1)C(=O)NCC1CCCO1 (stereo not given),-16%,80%,-1%,23%,-12%,x
COc1cccc(C(=O)Nc2cccc(C(=O)OCc3cc(=O)n4nc(C(C)C)sc4n3)c2)c1,-3%,x,x,22%,4%,-2%[59 µM]
NS(=O)(=O)c1ccc(CNC(=O)Cc2ccsc2)cc1,x,-6%,x,54%,-7%,x
O=[N+]([O-])c1ccc(-c2nc(Nc3ccc(O)cc3)c3ccccc3n2)cc1,-4%,-2%,9%,19%,-12%,u
CC(C)c1nnc(N2C(=O)c3oc4ccccc4c(=O)c3C2c2ccco2)s1 (stereo not given),10%,-7%,-26%,18%,-11%,2%[59 µM]
CCCCOc1nnc(-c2ccc(OCC)cc2)c2ccccc12,17%,x,x,109%,81%,8%[59 µM]
O=C(CN1C(=O)C2CCCCN2C(=O)c2ccccc21)Nc1ccc(F)cc1 (stereo not given),-16%,-2%,23%,64%,-11%,7%
O=C1NC[C@H](CCCCN2C[C@@H](Cc3ccccc3)N(Cc3ccccc3)C(=O)C2=O)N(CCC2CCCCC2)C1=O,x,-11%,x,x,x,x
COc1ccccc1-c1nnc(NC(=O)c2ccc(S(=O)(=O)N(C)C)cc2)o1,u,-9%,-7%,51%,-20%,28%
Cc1ccc(N(Cc2cc3cccc(C)c3[nH]c2=O)S(=O)(=O)c2ccccc2)c(C)c1,u,15µM*,2%,-13%,u,u
S=C(N/N=C/c1ccc(Br)cc1)N1CCCCC1,7.9µM*,-24%,12%,11%,u,24%
COc1cccc(CNS(=O)(=O)c2c(C(=O)N3CCCCCC3)c(C)n(C)c2C)c1,-19%[57.1 µM],27µM*,21%,-6%,22µM*,12%
SMILES,BAZ2B inh,PLK1 PBD inh,Sfp PPTase inh,HP1b binding inh,JMJD2A Tudor inh,G9a block
COc1ccc(/C=N/OCc2ccc(Br)cc2)c(OC)c1,321%,-10%,0%,168%,192%,10%[2.33 µM]
O=C(NNC(=O)c1cnccn1)c1cccc([N+](=O)[O-])c1,2%,-10%,2.5µM*,14%,-28%,0.56µM*
O=C(c1ccco1)N1CCN(CC(=O)N2c3ccccc3CCc3ccccc32)CC1,18µM*,-2%,u,14µM*,1µM*,u
CCC1(C)Cc2c(sc3nc(SC)[nH]c(=S)c23)CO1 (stereo not given),-15%,u,3%,13%,-19%,-4%
Cc1cccc(CS(=O)(=O)c2ncc(CO)n2C)c1,1%,-9%,16%,38%,-1%,-7%
CC(=O)Nc1ccc(NC(=O)CCn2c(=S)oc3ccccc32)cc1,-14%,-7%,17%,23%,-12%,-3%
COc1cc(CC(=O)OCC(=O)c2ccc(F)cc2)cc(OC)c1OC,x,5%,x,34%,0%,x
COc1ccc(-n2nc([N+](=O)[O-])c(=NCCc3ccc(C)cc3)n2O)cc1,u,-7%,-4%,u,50µM*,u
COc1cc(NS(=O)(=O)c2ccc(NS(=O)(=O)c3ccccc3)cc2)nc(OC)n1,u,-7%,14%,12%,-15%,56µM*
Cn1ccsc1=NC(=O)c1ccc([N+](=O)[O-])o1,-30%,-25%,9%,u,56µM*,u
S=c1nc(C23CC4CC(CC(C4)C2)C3)[nH][nH]1,-6%,u,56µM*,-31%,3.5µM*,-127%[59 µM]
Cc1cc2cc(CN(CCCN3CCOCC3)C(=O)NC3CCCCC3)c(=O)[nH]c2cc1C,7%,-2%,45µM*,10%,-21%,14µM*
Cc1cc(C)c2nc(-c3ccccn3)cc(C(=O)Nc3ccc(S(=O)(=O)Nc4onc(C)c4C)cc3)c2c1,35µM*,6.7µM*,35µM*,50µM*,56µM*,13µM*
O=C(NCSc1ccnc(SCNC(=O)c2ccc(F)cc2)n1)c1ccc(F)cc1,-30%,-8%,8.9µM*,20%,-29%,2.8µM*
Cc1onc(-c2ccccc2)c1C(=O)NC(=S)Nc1sc2c(c1C#N)CCCC2,u,7.5µM*,45µM*,-3%,-35%,2µM*
COC(=O)c1sc(N2C(=O)C(=O)/C(=C(/O)c3ccccc3)C2c2ccco2)nc1C (stereo not given),-25%,-11%,9%,-3%,-18%,35µM*
COc1ccc(NC(=O)CCS(=O)(=O)c2cccc3nonc23)cc1,-7%,-9%,9%,24%,-10%,-44%
CCOc1ccc(NS(=O)(=O)c2cc(C(=O)N3CCCC3)ccc2Cl)cc1,-5%,-5%,x,19%,-10%,15%
COC(=O)[C@@]1(Cc2ccc(F)cc2)[C@H]2c3cc(C(=O)N4CCCC4)n(CCF)c3C[C@H]2CN1C(=O)c1ccccc1,x,-15%,-5%,x,x,x
Cc1ccccc1C(=O)NC1CCN(CC(=O)N2CCCCC2C)CC1 (stereo not given),1%,-15%,1%,-2%,-8%,0%
CC1CC(C)CN(C(=O)COC(=O)Cc2ccc(Br)cc2)C1 (stereo not given),10%,30µM*,-17%,24%,-23%,11%
O=C(NCC1CC1)c1ccc(Nc2nc3ccc(Br)cc3[nH]2)cc1,-32%,11µM*,32µM*,u,20µM*,u
